TLR9-MyD88 block – inhibitors of TLR9-MyD88 association in cells, primary screen, cell-based, CHO, BLA complementation, fluorescence; Toll-like receptor 9 (Homo sapiens) + Myeloid differentiation primary response protein …; CCF4 FRET ratio; inhibition, % at 4.98 µM; hit rate 0.21% among 340,000;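 active = inhibition above the mean over all tested compounds plus 3 SD, cut at about 21% in these data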;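 also: 0% = DMSO only wells and 100% = clavulanate BLA inhibitor control wells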
TLR4 MyD88 comp – inhibitors of TLR4-MyD88 association in cells, primary screen, cell-based, HeLa CL3-4, BLA complementation, FRET ratio; Toll-like receptor 4 (Homo sapiens) + Myeloid differentiation primary response protein …; hit rate 0.18% among 200,000; HeLa CL3-4 TLR4/MyD88 BLA complementation; AID 861, 2007; inhibition, % at 8.4 µM; in the data active = inhibition above about 25%;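 also: 0% = vehicle and 100% = reference inhibitor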
NTR1 ag – agonists of human NTR1, primary screen, imaging, U2OS cells, beta-arrestin-GFP, high content | Neurotensin receptor type 1 (Homo sapiens), P30989 | NTR1-U2OS beta-arrestin-GFP spot imaging, agonist mode | activation, % at 20 µM | hit rate 0.17% among 330,000 | AID 493036, 2011;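 active = activation at or above 40% of the spot to cytoplasm intensity ratio, with at least 20 cells analyzed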;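 also: 0% = DMSO without peptide and 100% = 100 nM NTR1 peptide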
NOD2-RIPK2 inh – NOD2-RIPK2 binding disruptors in cells, primary screen, fluorescence, CHO cells, BLA complementation; Receptor-interacting serine/threonine-protein kinase 2 (Homo sapiens), O43353; CCF4 ratio; inhibition, % at 4.98 µM; hit rate 0.38% among 360,000; AID 624267, 2012; in the data active = inhibition above about 21%;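 also: 0% = vehicle only and 100% = reference blocker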
Beta2AR agonist – beta2AR agonists driving receptor internalization, primary screen, cell-based, FAP fluorogen, flow cytometry; response, % (no concentration beside the values); hit rate 0.43% among 340,000; Beta-2 adrenergic receptor (Homo sapiens), P07550; Am2.2-beta2AR cells;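 active = response above a set limit, near 3 SD of response in nonfluorescent compounds, cut at about 42% in these data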
ABHD5 PLIN5 PPI – ABHD5-PLIN5 interaction inhibitors, primary screen, cell lysate, split luciferase complementation, luminescence | inhibition, % at 4 µM | hit rate 0.78% among 360,000 | Perilipin-5 (Homo sapiens) + 1-acylglycerol-3-phosphate O-acyltransferase ABHD5 (Homo … | Split G. princeps luciferase complementation, 4 h;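 active = inhibition above the mean inhibition across every tested compound plus 3 SD, cut at about 22% in these data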;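 also: 0% = DMSO only wells and the 100% control is not disclosed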
The depositor's hits bear a star. Shown are actives, neighbours in structure and some others; about 1.5% of the full set was active somewhere.

Results for Cc1c(C(=O)OCCOC(C)C)[nH]c2c1C(=O)CC(c1ccco1)C2 (centres undefined) ?
TLR9-MyD88 block: 8; TLR4 MyD88 comp: 6; NTR1 ag: -5; NOD2-RIPK2 inh: 3; Beta2AR agonist: 23; ABHD5 PLIN5 PPI: 30*

Results for CCOC(=O)[C@]12CCC=C1N(Cc1ccc(Cl)cc1Cl)C(=O)[C@H](CC(=O)NCc1ccc(OC)c(OC)c1)C2 ?
NOD2-RIPK2 inh: 1; ABHD5 PLIN5 PPI: 2

What do the screens show for `Clc1ccc2c(N/N=C/c3ccc(Br)cc3)ccnc2c1`?
TLR9-MyD88 block: -4; TLR4 MyD88 comp: 8; NOD2-RIPK2 inh: 6; Beta2AR agonist: 61*; ABHD5 PLIN5 PPI: -6

What do the screens show for `COc1cc2cc(C)c(Br)c(OC)c2cc1OC`?
TLR9-MyD88 block: 4; NOD2-RIPK2 inh: -17; Beta2AR agonist: 6; ABHD5 PLIN5 PPI: -8

Results for O=C(N/N=C/c1ccccc1)c1ccc(N2CCCC2=O)cc1 ?
TLR9-MyD88 block: 0; NTR1 ag: 1; NOD2-RIPK2 inh: -13; Beta2AR agonist: 64*; ABHD5 PLIN5 PPI: -6

Results for CCCCOc1ccc(/C=C/C(=O)OCC(=O)N2CC(=O)Nc3ccccc32)cc1OCC ?
TLR9-MyD88 block: 5; TLR4 MyD88 comp: 0; NTR1 ag: 7; NOD2-RIPK2 inh: -9; Beta2AR agonist: 44*; ABHD5 PLIN5 PPI: -11

How did COc1cc(C(=O)C(=O)N2CCN(c3ccccc3)CC2)cc2ccccc12 do in these assays?
NOD2-RIPK2 inh: -2; ABHD5 PLIN5 PPI: -9

How did CN(C)CCNC(=O)c1cccc(-c2cccc3nncn23)c1 do in these assays?
NOD2-RIPK2 inh: -7; ABHD5 PLIN5 PPI: 3

What do the screens show for `COc1ccc(-c2nn(-c3ccccc3)cc2C2CC(c3cccs3)=NN2C(=O)CCCC(=O)O)cc1` (centres undefined)?
TLR9-MyD88 block: -8; TLR4 MyD88 comp: -4; NTR1 ag: 2; NOD2-RIPK2 inh: -4; Beta2AR agonist: -5; ABHD5 PLIN5 PPI: 1

How did CCc1cc(=O)oc2cc(OC(=O)CN3C(=O)NC4(CCCC4)C3=O)ccc12 do in these assays?
TLR9-MyD88 block: -9; NTR1 ag: 0; NOD2-RIPK2 inh: -11; Beta2AR agonist: 5; ABHD5 PLIN5 PPI: 12

What do the screens show for `COc1ccc(-c2cc(C(=O)NCc3ccc(Cl)cc3)no2)cc1OC`?
TLR9-MyD88 block: 1; TLR4 MyD88 comp: -1; NTR1 ag: 0; NOD2-RIPK2 inh: 2; Beta2AR agonist: 15; ABHD5 PLIN5 PPI: 7

What do the screens show for `FC(F)(F)Oc1ccccc1C(c1nnnn1C1CCCC1)N1CCN(C/C=C/c2ccccc2)CC1` (centres undefined)?
NOD2-RIPK2 inh: -6; ABHD5 PLIN5 PPI: 6

How did C#CCOCCOCCOCCNc1nc(N2CCN(C(=O)CCCCCCCCCCNC(=O)[C@H](CO)n3cc(CCCCCN)nn3)CC2)nc(N2CCN(C(=O)CCCCCCCCCCNC(=O)[C@H](CCCN=C(N)N)n3cc(C[C@@H](C)CC)nn3)CC2)n1 do in these assays?
NTR1 ag: 14

How did Cc1ccc(S(=O)(=O)N2CCC(=O)N([C@H](COCc3ccc(Cl)cc3)C(C)C)CC2)cc1 do in these assays?
NOD2-RIPK2 inh: 1; ABHD5 PLIN5 PPI: -3

What do the screens show for `C/C=C(\C)C(=O)OC1[C@H](OC(C)=O)C2(CO)C(CC1(C)C)C1=CCC3C4(C)CCC(O[C@@H]5O[C@H](C(=O)O)[C@@H](O[C@@H]6O[C@H](CO)[C@@H](O)[C@H](O)[C@H]6O)[C@H](O)[C@H]5O[C@H]5O[C@H](CO)[C@@H](O)[C@H](O)[C@H]5O)[C@](C)(CO)C4CCC3(C)[C@]1(C)C[C@H]2O` (some centres undefined)?
TLR9-MyD88 block: 58*; NOD2-RIPK2 inh: 30*; Beta2AR agonist: 61*; ABHD5 PLIN5 PPI: 6

What do the screens show for `N#C/C(=C\c1c[nH]c2ccc(Br)cc12)c1ccccn1`?
TLR9-MyD88 block: -3; NTR1 ag: 51*; NOD2-RIPK2 inh: 5; Beta2AR agonist: 20; ABHD5 PLIN5 PPI: -10

Results for O=C(Nc1c(-c2ccc(Cl)cc2)[nH][nH]c1=O)c1ccc(Br)cc1 ?
NOD2-RIPK2 inh: -3; ABHD5 PLIN5 PPI: -47

How did Fc1ccc(-c2nc3ccc(Br)cn3c2Cc2ccsc2)cc1 do in these assays?
NOD2-RIPK2 inh: -2; ABHD5 PLIN5 PPI: -19

How did O=C(Nc1ccon1)c1csc2ccccc12 do in these assays?
TLR9-MyD88 block: 2; TLR4 MyD88 comp: -1; NTR1 ag: -2; NOD2-RIPK2 inh: -15; Beta2AR agonist: -9; ABHD5 PLIN5 PPI: 3

What do the screens show for `Cc1cc(C(=O)c2ccc(C(C)(C)C)cc2)c(NC(=O)CCl)s1`?
TLR9-MyD88 block: 1; TLR4 MyD88 comp: 0; NTR1 ag: 16; NOD2-RIPK2 inh: -2; Beta2AR agonist: 96*; ABHD5 PLIN5 PPI: 2

What do the screens show for `COc1ccc(C(=O)COc2ccc3ccc(=O)oc3c2)c(OC)c1`?
TLR9-MyD88 block: -11; NTR1 ag: 0; NOD2-RIPK2 inh: 3; Beta2AR agonist: 51*; ABHD5 PLIN5 PPI: -4

How did O=C(COC(=O)c1ccccc1)Nc1cccc(S(=O)(=O)N2CCCCC2)c1 do in these assays?
TLR9-MyD88 block: -6; NTR1 ag: 1; NOD2-RIPK2 inh: 8; Beta2AR agonist: 2; ABHD5 PLIN5 PPI: 7

Results for COc1ccc(Cl)cc1N/C(N)=N/c1nc(C)cc(=O)[nH]1 ?
TLR9-MyD88 block: -1; TLR4 MyD88 comp: -8; NTR1 ag: 2; NOD2-RIPK2 inh: 4; Beta2AR agonist: -11; ABHD5 PLIN5 PPI: 4

What do the screens show for `CCC(=O)NC(=S)Nc1cccc(Cl)c1N1CCCCC1`?
TLR9-MyD88 block: 6; TLR4 MyD88 comp: -2; NTR1 ag: 50*; NOD2-RIPK2 inh: -4; Beta2AR agonist: 7; ABHD5 PLIN5 PPI: -12

Results for Cc1cc(C)c2nc(NNC(=O)c3ccc(S(=O)(=O)N4CC(C)CC(C)C4)cc3)sc2c1 (centres undefined) ?
TLR9-MyD88 block: -2; TLR4 MyD88 comp: 10; NTR1 ag: 9; NOD2-RIPK2 inh: 0; Beta2AR agonist: 43*; ABHD5 PLIN5 PPI: 29*

Source: PubChem (several laboratories)
